From PubChem BioAssay
Rows were chosen to be rich in hits. Some 5.8% of all compounds tested hit in one or more screens of this group.
RORg inh = blocks mouse ROR gamma transcriptional activity; P51450; Drosophila S2 Gal4-RORgamma UAS-luciferase reporter, 20 h; Potency, µM (top dose mostly 53.6 µM), without a hit: at the top dose activity change, negative = inhibition, hits mostly inhibitors; 310,000 compounds, 5.4% hits; AID 2551; further: potency means the concentration at half of the fitted maximal effect; on the % scale 0 is the no-effect control and ±100 the full control effect; nearly all actives have a fitted effect of over 60% in size
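Stable Schneider cell line, Gal4 DNA-binding domain fused to ROR gamma, UAS-luciferase. Cmpd 1 hr RT → CuSO4 700 uM final → 20 hr RT → luciferase reagent 10 min → luminescence.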
TRPV1 PAM = enhances activation of the human vanilloid receptor TRPV1; potentiation, % at 8.33 µM; TRPV1-expressing cells, Fluo-8 calcium influx, capsaicin EC20 potentiation; 320,000 compounds, 0.02% hits; AID 540277; in the data active means potentiation above about 80%; inconclusive means between about 30% and that limit; further: 0% is about no effect
Target sequence (Q8NER1 whole entry, looked up): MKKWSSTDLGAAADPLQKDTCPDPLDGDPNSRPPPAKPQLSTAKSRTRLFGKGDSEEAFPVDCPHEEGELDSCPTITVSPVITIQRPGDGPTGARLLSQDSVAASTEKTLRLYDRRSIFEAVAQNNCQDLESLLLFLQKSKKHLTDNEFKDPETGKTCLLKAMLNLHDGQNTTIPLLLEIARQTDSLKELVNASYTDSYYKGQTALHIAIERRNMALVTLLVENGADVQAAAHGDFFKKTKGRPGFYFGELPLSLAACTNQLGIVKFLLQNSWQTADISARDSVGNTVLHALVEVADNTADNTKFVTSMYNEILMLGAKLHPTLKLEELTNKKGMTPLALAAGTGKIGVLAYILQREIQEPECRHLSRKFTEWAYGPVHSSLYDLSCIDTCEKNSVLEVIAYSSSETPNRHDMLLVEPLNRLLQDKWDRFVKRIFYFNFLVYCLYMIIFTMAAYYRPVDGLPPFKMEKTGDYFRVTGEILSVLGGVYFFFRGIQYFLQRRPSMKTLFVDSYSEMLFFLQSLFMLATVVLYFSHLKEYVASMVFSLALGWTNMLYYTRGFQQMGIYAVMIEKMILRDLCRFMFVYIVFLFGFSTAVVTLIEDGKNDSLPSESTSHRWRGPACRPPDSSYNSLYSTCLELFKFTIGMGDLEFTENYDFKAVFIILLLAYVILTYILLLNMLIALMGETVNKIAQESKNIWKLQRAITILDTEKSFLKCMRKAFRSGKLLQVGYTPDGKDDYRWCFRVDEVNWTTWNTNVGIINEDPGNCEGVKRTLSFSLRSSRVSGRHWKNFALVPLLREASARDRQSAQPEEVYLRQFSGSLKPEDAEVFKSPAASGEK
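Fluo-8 calcium influx in TRPV1-expressing cells, kinetic read (ex 480/em 520 nm). Compound added and read 3 min for agonist activity, followed by capsaicin at EC20 final and 2 min further read for enhancement.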
TRPV1 agonist = human TRPV1 agonism; TRPV1-expressing cells, Fluo-8 calcium influx, agonist mode; activation, % at 8.33 µM; 320,000 compounds, 0.19% hits; AID 540275; in the data active means activation above about 80%; inconclusive means between about 30% and that limit; further: 0% is about no effect
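Fluo-8 calcium influx in TRPV1-expressing cells, kinetic read (ex 480/em 520 nm). Compound added and read 3 min for agonist activity, followed by capsaicin at EC20 final and 2 min further read for enhancement.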
uPA generation = cell surface uPA generation inhibition. cell surface uPA generation assay, qHTS. Potency, µM (top dose mostly 38.3 µM), for the others: at the top dose activity change, negative = inhibition, hits mostly inhibitors. 330,000 compounds, 0.31% hits; active means well fitted inhibition curve with a large enough effect; inconclusive means small, poorly fitted or top-dose-only effect; inactive means no such curve, though single readings can be large or run the other way; tested in mouse RAW 264.7 cells; further: potency means the concentration at half of the fitted maximal effect; on the % scale 0 is the no-effect control and ±100 the full control effect; nearly all actives have a fitted effect of over 55% in size
VP16 counter = inhibits Gal4-VP16 luciferase reporter, ROR gamma counter-screen; Potency, µM (top dose mostly 53.6 µM), without a hit: at the top dose activity, negative = inhibition, most hits filed as inhibitors; Drosophila S2 Gal4-VP16 UAS-luciferase, luminescence, 20 h; 310,000 compounds, 3.5% hits;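 further: Gal4-VP16 expression switched on by copper sulfate through the metallothionein promoter; potency means the concentration at half of the fitted maximal effect; on the % scale 0 is the no-effect control and ±100 the full control effect; nearly all actives have a fitted effect of over 50% in size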
The depositor's hits bear a star; ? = inconclusive; · = no result shown; [ ] = remark or other dose. Unless noted, the call rests on the fitted dose curve; in most records, active means well fitted curve in the direction sought with a large enough effect; inconclusive means small, poorly fitted or top-dose-only effect, or another doubt; inactive means no such curve, though single readings can be large; an effect the other way counts as inactive or inconclusive.

SMILES	RORg inh	TRPV1 PAM	TRPV1 agonist	uPA generation	VP16 counter
COc1cc2c(cc1OC)C(c1ccc(-c3ccc(Cl)c(Cl)c3)o1)=NCC2	12.6µM*	-6.6	3.3	-9.5%	?
CCCC(=O)NC(=S)Nc1cccc(NC(=O)c2ccccc2)c1	?	10.4	-6.6	0.8%	3.55µM*
O=C(Nc1nc(N2C(=O)c3ccccc3C2=O)n(-c2ccccc2)n1)c1ccc(Cl)cc1	14.1µM*	6.6	0.3	-1.0%	?
O=C(N/N=C1/CC(c2ccccc2)Oc2ccccc21)C1CC1 (stereo unspecified)	11.2µM*	-0.4	-3.1	0.5%	-15.1%
CC(=O)Nc1cccc(C(=O)/C=C/c2ccc(Br)cc2)c1	?	-13.6	15.7	-7.5%	?
Cc1ccccc1Nc1ccc([N+](=O)[O-])cn1	-1.6%	-2.2	3.6	5.9%	10.3%
CCOC(=O)c1c(C)c(C(=O)N2CCCCCC2)c(C)n1CC	30.3%	0.6	8.1	·	-0.2%
Cc1ccc(-c2nn(-c3ccccc3)cc2C2SCC(=O)N2Cc2ccccc2)o1 (stereo unspecified)	11.2µM*	23.4	14.6	-3.0%	?
C/C(=N\NC(=O)Nc1ccccc1)c1ccc2ccccc2c1	-11.6%	-2.5	-0.2	0.1%	?
Cc1ccc(S(=O)(=O)Nc2cnn(-c3ccccc3)c(=O)c2Cl)cc1	-44.0%	11.4	-12.2	0.5%	-24.9%
COc1ccc(CCn2c(-c3ccncc3)n[nH]c2=S)cc1OC	-15.4%	1.0	1.5	-0.4%	9.2%
Cc1cc(C(=O)CN2C(=O)C(=O)N(Cc3ccccc3)C2=O)c(C)n1-c1ccc2c(c1)OCCO2	6.1%	7.1	-1.3	5.1%	7.2%
Clc1cccc(Nc2ncnc3ccc(Br)cc23)c1	?	-7.2	?	-36.0%	4.3%
O=C(COC(=O)c1ccc([N+](=O)[O-])o1)Nc1cccc(S(=O)(=O)N2CCOCC2)c1	?	3.5	-1.1	-10.9%	7.08µM*
O=C(N/N=C/c1c(F)cccc1Cl)C1CC1	1.6%	7.0	-1.4	-16.4%	-8.3%
Nc1nc(NC(=O)c2ccc(Cl)cc2)nn1-c1ccccc1	?	0.3	-3.8	-2.8%	?
CSc1ccccc1NC(=O)CN(C)CC(=O)Nc1ccc(Cl)cc1F	11.2µM*	8.3	-6.4	2.1%	?
COc1ccc(CCC(=O)NNC(=O)c2ccc(F)cc2)cc1	-15.1%	16.5	-0.1	-0.1%	-9.0%
CNCc1ccccc1Sc1cc(O)ccc1O	15.8µM*	-2.8	4.3	-14.2%	?
OC(c1ccccc1)(c1ccccc1)C1CCN(C(=S)Nc2ccc(F)cc2)CC1	·	·	·	-20.1%	·
COC(=O)N1C(c2ccccc2)=Cc2ccccc2C1C1(C(=O)OC)CCCC1=O (stereo unspecified)	19.6%	·	·	·	28.9%
COc1ccccc1/C=N/NC(=O)c1ccc(Br)cc1	12.6µM*	-10.6	16.9	1.4%	-8.6%
O=C1C2C3c4ccccc4C(c4ccccc43)C2C(=O)N1c1nc(-c2ccccc2)cs1 (stereo unspecified)	-8.4%	-4.6	0.1	-6.3%	0.4%
COc1cccc(/C=C2\Sc3ccc(C(=O)NCc4cccnc4)cc3N(C)C2=O)c1	20.6%	-1.8	?	0.0%	-18.9%
CC(Cc1cccs1)NC(=S)Nc1ccc(Cl)c(Cl)c1 (stereo unspecified)	7.94µM*	-12.2	2.3	3.4%	?
SMILES	RORg inh	TRPV1 PAM	TRPV1 agonist	uPA generation	VP16 counter
CCC(=O)c1ccc(OCC(O)Cn2cnc3ccccc32)cc1 (stereo unspecified)	?	2.1	-0.2	-2.3%	-14.6%
CCOC(=O)c1c(NC(=O)/C=C/C(=O)O)sc(C)c1-c1ccc(C)c(C)c1	10µM*	9.2	-2.7	?	5.9%
CCOc1cccc(C(=O)NC(=S)Nc2ccc(Cl)cc2C(=O)O)c1	7.08µM*	?	-2.0	3.4%	3.55µM*
CNC(=S)N/N=C/c1cc(C)ccc1C	2.24µM*	3.1	-2.4	-12.6%	5.01µM*
Cc1ccc(C)c(SCC(=O)Nc2cc(S(=O)(=O)N3CCOCC3)ccc2C)c1	·	15.8	11.7	0.9%	·
CCOc1ccc(C2c3cc(OC)c(OC)cc3CC(=O)N2c2ccc(OC)cc2)cc1 (stereo unspecified)	-7.0%	-13.1	-1.5	·	-0.8%
S=c1[nH]nc(COc2ccc(Cl)cc2)n1-c1ccc(Cl)cc1	5.62µM*	-19.8	0.9	-1.7%	?
CCSc1cnc(-c2ccccc2)n1CC	12.6µM*	-27.9	16.2	-0.7%	-27.2%
O=C(CN1CCN(c2ccccc2F)CC1)c1c[nH]c2ccc(F)cc12	22.2%	19.3	0.6	-1.1%	-15.9%
CC(C)(C)C(=O)NC(=S)Nc1cc(C(F)(F)F)ccc1N1CCOCC1	12.6µM*	-9.2	?	17.9%	?
CCC/C=N/NC(=O)CNC(=O)c1ccccc1Cl	-10.3%	2.5	-5.7	-6.6%	9.9%
Cc1noc(C)c1-c1cc(NCCN2CCOCC2)ncn1	0.2%	·	·	·	?
CCOc1ccc(NC(=S)N=Nc2c(O)[nH]c3ccccc23)cc1	2.24µM*	-7.8	1.6	-5.2%	5.01µM*
Cc1ccc(NC(=S)N/N=C/c2c(C)[nH]c3ccccc23)cc1	2µM*	-1.0	2.3	3.4%	3.98µM*
Cc1nn(-c2ccc(Cl)cc2)c(NC(=O)C(C)C)c(-c2ccccc2)c1=O	6.4%	·	·	6.2%	-3.8%
N#C/C(=C/c1ccco1)c1nc2ccccc2s1	5.01µM*	1.1	?	?	5.62µM*
COc1cc(C(=O)Nc2nc3ccc(S(C)(=O)=O)cc3s2)cc(OC)c1C	-26.1%	-2.6	-2.1	3.3%	-17.1%
CCc1ccc(-n2c(Cn3nc(C(F)(F)F)cc3C)n[nH]c2=S)cc1	3.98µM*	-4.2	3.3	0.6%	?
O=C(CSc1nc2cccnc2n1Cc1ccccc1)NC1CCCCC1	-4.7%	-0.8	?	9.5%	-6.9%
O=C(Nc1ccccc1C(=O)O)c1ccccc1	15.8%	11.9	0.1	-2.8%	3.1%
COc1ccc(C(=O)COc2ccc(C)cc2NC(C)=O)cc1	?	-17.5	15.7	-1.5%	-13.0%
O=C(NCCOc1ccccc1F)c1cc(F)c(F)cc1Cl	?	-2.8	1.8	3.8%	?
CC(C)Oc1ccc(C(=O)CCN2CCCCC2)cc1	10µM*	-2.9	-1.3	-4.5%	6.31µM*
C=C1C(=O)OC2C[C@@]3(C)CCCC(C)C3=CC12 (stereo partly specified)	10µM*	·	·	·	?
COc1ccc(-c2ccnc3c(C(=O)O)cnn23)cc1	7.2%	7.3	-0.9	1.3%	15.5%
O=C(CCCCN1CCCCC1)c1ccc2c(c1)Cc1ccccc1-2	12.6µM*	-0.6	8.0	4.7%	?
Cc1ccccc1-n1c([C@@H]2C[C@H]2c2ccccc2)n[nH]c1=S	5.01µM*	·	·	7.7%	?
CC(C)(C)c1ccc(C(=O)CSc2n[nH]c(=O)[nH]c2=O)cc1	?	5.1	?	-2.8%	17.5%
C/C=N\NC(=O)COc1cc(C)ccc1C	12.6µM*	3.7	1.4	2.7%	-1.5%
